# Assay results as given in PubChem BioAssay (EPA / NIEHS).
# Active and inactive are the calls of the source. Rule for the calls: active = hit-call score of the fitted dose curve at least 0.9, where 1 is the maximum; inactive = score below 0.9.
# Test: CCTE_Padilla_ZF_Score.Spine: CCTE's 144 Hour Post-fertilization zebrafish Assay Score for Spine Malformation, Padilla Lab (AID 2284407)
# Outline: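 Spine malformation scored at 6 dpf by two independent blinded observers under stereomicroscope, after static sealed exposure from 6–8 hpf at 26C in Hanks' solution with rinse on 5 dpf. Positive-direction fit against DMSO control.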
row,Compound,outcome
1,O=CC(F)(F)C(F)(F)C(F)(F)F,inactive
2,FC(OC(F)(F)C(F)(F)C(F)(F)F)C(F)(F)F (stereo not drawn),inactive
3,COC(=O)C(F)(F)C(F)(F)C(F)(F)C(F)(F)C(F)(F)F,inactive
4,O=C(O)CCC(F)(F)C(F)(F)C(F)(F)C(F)(F)C(F)(F)C(F)(F)F,inactive
5,C=CC(F)(F)C(F)(F)C(F)(F)C(F)(F)F,inactive
6,CN(CCO)S(=O)(=O)C(F)(F)C(F)(F)C(F)(F)C(F)(F)C(F)(F)C(F)(F)C(F)(F)C(F)(F)F,inactive
7,O=P(O)(O)CCC(F)(F)C(F)(F)C(F)(F)C(F)(F)C(F)(F)C(F)(F)C(F)(F)C(F)(F)F,inactive
8,O=C(OC(=O)C(F)(F)C(F)(F)F)C(F)(F)C(F)(F)F,inactive
9,FC1(F)C=CC(F)(F)C1(F)F,inactive
10,O=C(O)C(F)(F)OC(F)(F)C(F)(F)OC(F)(F)C(F)(F)OC(F)(F)C(F)(F)C(F)(F)C(F)(F)F,inactive
11,FC(F)(F)C1(F)C(F)(F)C(F)(F)C(F)(F)C(F)(C(F)(F)F)C1(F)F (stereo not drawn),inactive
12,OCC(F)(F)C(F)(F)C(F)(F)C(F)(F)C(F)(F)C(F)(F)C(F)(F)C(F)(F)C(F)(F)C(F)(F)C(F)(F)F,inactive
13,O=CC(F)(F)C(F)(F)C(F)(F)C(F)F,inactive
14,O=C(F)C(F)(F)C(F)(F)C(F)(F)C(=O)F,inactive
15,O=C1OC(=O)C(F)(F)C1(F)F,inactive
16,C=CC(=O)OCCC(F)(F)C(F)(F)C(F)(F)C(F)(F)C(F)(F)C(F)(F)C(F)(F)C(F)(F)F,inactive
17,NC(C(F)(F)F)C(F)(F)F,inactive
18,O=C(O)CCC(F)(F)C(F)(F)C(F)(F)C(F)(F)C(F)(F)F,inactive
19,FC(F)=C(F)C(F)(F)C(F)(F)C(F)(F)C(F)F,inactive
20,FCOC(C(F)(F)F)C(F)(F)F,inactive
21,FC(F)(F)N1C(F)(F)C(F)(F)OC(F)(F)C1(F)F,inactive
22,FC(F)(F)C1(F)C(F)(F)C(F)(F)C(F)(F)C1(F)F,inactive
23,O=C(CC(=O)C(F)(F)C(F)(F)C(F)(F)F)c1cccs1,inactive
24,O=P(O)(O)CCC(F)(F)C(F)(F)C(F)(F)C(F)(F)C(F)(F)C(F)(F)F,inactive

# Test: CCTE_Padilla_ZF_Score.Position: CCTE's 144 Hour Post-fertilization zebrafish Assay Score for Position, Padilla Lab (AID 2284409)
# Outline: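 Wild-type zebrafish embryos (with chorions) exposed singly from 6–8 hpf in sealed wells of Hanks' solution at 26C, rinsed at 5 dpf. At 6 dpf, blinded assessors scored abnormal water-column position by brightfield stereomicroscopy, relative to DMSO.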
Compound,outcome,AC50
O=CC(F)(F)C(F)(F)C(F)(F)F,inactive,
FC(OC(F)(F)C(F)(F)C(F)(F)F)C(F)(F)F (stereo not drawn),inactive,
COC(=O)C(F)(F)C(F)(F)C(F)(F)C(F)(F)C(F)(F)F,inactive,
O=C(O)CCC(F)(F)C(F)(F)C(F)(F)C(F)(F)C(F)(F)C(F)(F)F,inactive,
C=CC(F)(F)C(F)(F)C(F)(F)C(F)(F)F,inactive,
CN(CCO)S(=O)(=O)C(F)(F)C(F)(F)C(F)(F)C(F)(F)C(F)(F)C(F)(F)C(F)(F)C(F)(F)F,inactive,
O=P(O)(O)CCC(F)(F)C(F)(F)C(F)(F)C(F)(F)C(F)(F)C(F)(F)C(F)(F)C(F)(F)F,,65.2 µM (active)
O=C(OC(=O)C(F)(F)C(F)(F)F)C(F)(F)C(F)(F)F,inactive,
FC1(F)C=CC(F)(F)C1(F)F,inactive,
O=C(O)C(F)(F)OC(F)(F)C(F)(F)OC(F)(F)C(F)(F)OC(F)(F)C(F)(F)C(F)(F)C(F)(F)F,,8.31 µM (active)
FC(F)(F)C1(F)C(F)(F)C(F)(F)C(F)(F)C(F)(C(F)(F)F)C1(F)F (stereo not drawn),inactive,
OCC(F)(F)C(F)(F)C(F)(F)C(F)(F)C(F)(F)C(F)(F)C(F)(F)C(F)(F)C(F)(F)C(F)(F)C(F)(F)F,inactive,
O=CC(F)(F)C(F)(F)C(F)(F)C(F)F,inactive,
O=C(F)C(F)(F)C(F)(F)C(F)(F)C(=O)F,inactive,
O=C1OC(=O)C(F)(F)C1(F)F,inactive,
C=CC(=O)OCCC(F)(F)C(F)(F)C(F)(F)C(F)(F)C(F)(F)C(F)(F)C(F)(F)C(F)(F)F,inactive,
NC(C(F)(F)F)C(F)(F)F,inactive,
O=C(O)CCC(F)(F)C(F)(F)C(F)(F)C(F)(F)C(F)(F)F,,10.7 µM (active)
FC(F)=C(F)C(F)(F)C(F)(F)C(F)(F)C(F)F,inactive,
FCOC(C(F)(F)F)C(F)(F)F,inactive,
FC(F)(F)N1C(F)(F)C(F)(F)OC(F)(F)C1(F)F,inactive,
FC(F)(F)C1(F)C(F)(F)C(F)(F)C(F)(F)C1(F)F,inactive,
O=C(CC(=O)C(F)(F)C(F)(F)C(F)(F)F)c1cccs1,inactive,
O=P(O)(O)CCC(F)(F)C(F)(F)C(F)(F)C(F)(F)C(F)(F)C(F)(F)F,inactive,
